Tests used:
Assay in all cases: DAPPL (digital affinity profiling via proximity ligation, sequencing); 10 mM Tris-HCl pH 7.5, 50 mM NaCl, 1 mM DTT, 4% glycerol, room temperature, 30 min; GST-TFs on glutathione beads, 16-mer random dsDNA library, 0.1% formaldehyde crosslink after washing; high values mean tight binding
Details in all cases: protein: recombinant; tags: N-terminal GST; dsDNA, one strand shown
FEV = target: T1, FEV (Homo sapiens, UniProt Q99581 1-238)
T1 sequence: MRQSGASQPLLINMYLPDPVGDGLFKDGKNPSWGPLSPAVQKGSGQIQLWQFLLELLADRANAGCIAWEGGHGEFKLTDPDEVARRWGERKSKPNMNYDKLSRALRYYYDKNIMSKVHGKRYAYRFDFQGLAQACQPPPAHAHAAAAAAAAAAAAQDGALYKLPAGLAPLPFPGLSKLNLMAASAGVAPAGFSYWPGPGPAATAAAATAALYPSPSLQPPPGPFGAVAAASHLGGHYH
Outline: (§1)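 Yeast served to express human transcription factors as GST fusions, which were then captured on glutathione beads and labelled with DNA barcodes. Pooled with a tag-only sample, they were incubated with 200 nmole of a 16-mer random double-stranded DNA library for 30 min at room temperature in Tris/NaCl/DTT/glycerol buffer, washed, crosslinked with 0.1% formaldehyde, ligated by proximity, amplified by PCR and sequenced. Dividing each hexamer's read frequency for a factor by its frequency for the tag-only sample gives the binding signal.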

ETV5 = ETV5 (Homo sapiens, UniProt P41161 1-510)
Outline: as §1

SPIC = target: T2, SPIC (Homo sapiens, UniProt Q8N5J4 1-248)
T2 sequence: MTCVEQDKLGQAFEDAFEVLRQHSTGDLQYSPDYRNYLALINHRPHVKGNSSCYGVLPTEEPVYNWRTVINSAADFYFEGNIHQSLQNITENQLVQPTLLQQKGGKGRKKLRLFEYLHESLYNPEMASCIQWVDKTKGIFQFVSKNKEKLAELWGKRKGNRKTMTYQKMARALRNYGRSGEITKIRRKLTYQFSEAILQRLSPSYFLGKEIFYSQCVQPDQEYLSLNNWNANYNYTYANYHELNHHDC
Outline: as §1

ELF4 = ELF4 (Homo sapiens, UniProt Q99607 1-663)
Outline: as §1

ELK4 = target: T3, ELK4 (Homo sapiens, UniProt P28324-2 1-405)
T3 sequence: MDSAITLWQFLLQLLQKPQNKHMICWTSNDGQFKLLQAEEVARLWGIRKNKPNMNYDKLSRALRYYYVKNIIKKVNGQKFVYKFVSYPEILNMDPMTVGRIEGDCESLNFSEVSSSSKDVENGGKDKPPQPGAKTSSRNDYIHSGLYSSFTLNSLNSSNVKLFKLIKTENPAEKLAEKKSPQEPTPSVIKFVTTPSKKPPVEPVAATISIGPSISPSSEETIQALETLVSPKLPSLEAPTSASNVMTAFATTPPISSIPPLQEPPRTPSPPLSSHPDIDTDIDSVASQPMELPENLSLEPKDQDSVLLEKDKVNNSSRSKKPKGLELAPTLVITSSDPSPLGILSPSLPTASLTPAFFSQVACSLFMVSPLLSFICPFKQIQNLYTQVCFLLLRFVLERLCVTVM
Outline: as §1

ETV2 = target: T4, ETV2 (Homo sapiens, UniProt O00321 1-342)
T4 sequence: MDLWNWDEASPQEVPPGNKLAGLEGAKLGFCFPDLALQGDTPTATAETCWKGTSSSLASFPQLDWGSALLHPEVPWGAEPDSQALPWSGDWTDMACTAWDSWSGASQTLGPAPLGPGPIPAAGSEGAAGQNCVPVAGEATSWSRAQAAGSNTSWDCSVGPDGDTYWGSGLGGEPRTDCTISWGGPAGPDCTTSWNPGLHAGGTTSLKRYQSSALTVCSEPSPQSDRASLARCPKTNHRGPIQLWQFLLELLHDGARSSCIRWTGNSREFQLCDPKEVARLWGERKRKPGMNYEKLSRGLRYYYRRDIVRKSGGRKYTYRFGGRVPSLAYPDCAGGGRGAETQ
Outline: as §1

ELF3 = target: T5, ELF3 (Homo sapiens, UniProt P78545 1-371)
T5 sequence: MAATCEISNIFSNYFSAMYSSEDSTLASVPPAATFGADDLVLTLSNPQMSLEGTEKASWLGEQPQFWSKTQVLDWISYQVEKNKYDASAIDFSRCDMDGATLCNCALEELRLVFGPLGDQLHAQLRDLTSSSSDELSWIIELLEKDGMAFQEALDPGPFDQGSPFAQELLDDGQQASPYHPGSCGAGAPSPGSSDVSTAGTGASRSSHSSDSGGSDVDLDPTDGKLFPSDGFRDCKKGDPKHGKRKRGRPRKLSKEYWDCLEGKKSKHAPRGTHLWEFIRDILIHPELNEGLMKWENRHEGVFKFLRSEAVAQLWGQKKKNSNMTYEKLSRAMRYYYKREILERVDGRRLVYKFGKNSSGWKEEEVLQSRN
Outline: as §1

ETV1 = ETV1 (Homo sapiens, UniProt P50549 1-477)
Outline: as §1

ERF = target: T6, ERF (Homo sapiens, UniProt P50548 1-548)
T6 sequence: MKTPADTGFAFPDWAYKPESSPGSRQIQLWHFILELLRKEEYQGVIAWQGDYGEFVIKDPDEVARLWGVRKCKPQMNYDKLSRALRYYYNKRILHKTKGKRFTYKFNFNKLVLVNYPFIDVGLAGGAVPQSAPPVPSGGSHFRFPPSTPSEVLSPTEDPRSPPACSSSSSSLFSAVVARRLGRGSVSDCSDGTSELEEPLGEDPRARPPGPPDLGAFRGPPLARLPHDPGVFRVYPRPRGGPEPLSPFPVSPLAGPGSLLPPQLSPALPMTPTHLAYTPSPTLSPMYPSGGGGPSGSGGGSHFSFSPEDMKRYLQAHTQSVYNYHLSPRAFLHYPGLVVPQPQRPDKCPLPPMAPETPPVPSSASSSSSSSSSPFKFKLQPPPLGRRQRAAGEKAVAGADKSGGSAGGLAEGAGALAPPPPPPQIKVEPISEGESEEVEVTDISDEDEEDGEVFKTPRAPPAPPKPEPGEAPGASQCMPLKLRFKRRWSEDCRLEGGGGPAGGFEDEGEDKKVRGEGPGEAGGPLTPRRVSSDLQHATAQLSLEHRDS
Outline: as §1

ETV3L = target: T7, ETV3L (Homo sapiens, UniProt Q6ZN32 1-361)
T7 sequence: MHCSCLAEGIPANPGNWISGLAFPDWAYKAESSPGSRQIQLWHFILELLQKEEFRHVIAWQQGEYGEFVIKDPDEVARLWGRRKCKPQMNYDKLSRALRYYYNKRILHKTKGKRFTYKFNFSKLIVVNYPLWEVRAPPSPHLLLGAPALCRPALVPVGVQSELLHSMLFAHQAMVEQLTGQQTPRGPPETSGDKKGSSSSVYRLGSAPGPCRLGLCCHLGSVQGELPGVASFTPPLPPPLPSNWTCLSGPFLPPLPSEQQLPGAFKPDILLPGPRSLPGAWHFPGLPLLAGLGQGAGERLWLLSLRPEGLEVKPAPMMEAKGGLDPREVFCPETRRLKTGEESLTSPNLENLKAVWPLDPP
Outline: as §1

ETS2 = target: T8, ETS2 (Homo sapiens, UniProt P15036 1-469)
T8 sequence: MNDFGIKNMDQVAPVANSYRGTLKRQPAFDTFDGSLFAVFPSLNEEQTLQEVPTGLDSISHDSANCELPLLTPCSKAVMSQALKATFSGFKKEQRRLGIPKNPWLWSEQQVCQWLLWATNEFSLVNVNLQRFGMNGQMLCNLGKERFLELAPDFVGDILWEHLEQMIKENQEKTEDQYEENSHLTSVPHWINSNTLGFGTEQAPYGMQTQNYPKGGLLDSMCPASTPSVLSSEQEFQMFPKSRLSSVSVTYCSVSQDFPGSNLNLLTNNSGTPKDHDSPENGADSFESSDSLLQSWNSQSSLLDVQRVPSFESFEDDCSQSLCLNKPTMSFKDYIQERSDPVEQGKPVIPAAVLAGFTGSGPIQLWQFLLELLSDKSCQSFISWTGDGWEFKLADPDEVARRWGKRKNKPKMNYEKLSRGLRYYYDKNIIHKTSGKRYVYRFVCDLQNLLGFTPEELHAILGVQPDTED
Outline: as §1

SPDEF = target: T9, SPDEF (Homo sapiens, UniProt O95238 1-335)
T9 sequence: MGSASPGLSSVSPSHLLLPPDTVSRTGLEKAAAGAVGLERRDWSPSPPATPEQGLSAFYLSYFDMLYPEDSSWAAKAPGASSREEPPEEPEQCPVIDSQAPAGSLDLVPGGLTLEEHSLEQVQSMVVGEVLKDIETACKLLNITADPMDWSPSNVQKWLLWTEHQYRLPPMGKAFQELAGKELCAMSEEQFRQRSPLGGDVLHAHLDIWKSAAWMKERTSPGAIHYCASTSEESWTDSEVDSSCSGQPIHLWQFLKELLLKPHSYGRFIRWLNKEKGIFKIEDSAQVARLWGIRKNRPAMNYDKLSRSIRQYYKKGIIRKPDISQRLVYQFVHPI
Outline: as §1

ETV7 = target: T10, ETV7 (Homo sapiens, UniProt Q9Y603 1-341)
T10 sequence: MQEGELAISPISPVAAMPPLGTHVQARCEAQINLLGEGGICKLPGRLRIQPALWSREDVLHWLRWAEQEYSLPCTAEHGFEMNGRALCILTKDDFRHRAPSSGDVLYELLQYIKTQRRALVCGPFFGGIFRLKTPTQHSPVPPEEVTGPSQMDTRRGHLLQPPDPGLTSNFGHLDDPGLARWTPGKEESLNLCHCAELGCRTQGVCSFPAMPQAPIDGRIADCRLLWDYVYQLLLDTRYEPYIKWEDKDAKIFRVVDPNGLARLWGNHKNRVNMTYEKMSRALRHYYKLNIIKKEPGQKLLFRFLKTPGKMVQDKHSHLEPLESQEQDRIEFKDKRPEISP
Outline: as §1

ELF5 = target: T11, ELF5 (Homo sapiens, UniProt Q9UKW6-2 1-255)
T11 sequence: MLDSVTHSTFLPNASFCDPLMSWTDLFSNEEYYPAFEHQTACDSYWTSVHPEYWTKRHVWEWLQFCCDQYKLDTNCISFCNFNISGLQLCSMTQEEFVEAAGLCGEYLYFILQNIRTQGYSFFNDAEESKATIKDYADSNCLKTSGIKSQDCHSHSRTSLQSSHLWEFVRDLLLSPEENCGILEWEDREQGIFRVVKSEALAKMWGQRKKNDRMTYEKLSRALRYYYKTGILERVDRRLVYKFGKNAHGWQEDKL
Outline: as §1

ETV3 = target: T12, ETV3 (Homo sapiens, UniProt P41162-2 1-143)
T12 sequence: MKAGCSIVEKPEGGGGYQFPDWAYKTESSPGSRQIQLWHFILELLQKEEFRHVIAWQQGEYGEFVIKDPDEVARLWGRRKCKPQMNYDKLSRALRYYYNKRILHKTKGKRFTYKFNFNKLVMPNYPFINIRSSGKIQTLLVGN
Outline: as §1

ETV6 = ETV6 (Homo sapiens, UniProt P41212 1-452)
Outline: as §1

Sequence of ETV5 (P41161 whole entry): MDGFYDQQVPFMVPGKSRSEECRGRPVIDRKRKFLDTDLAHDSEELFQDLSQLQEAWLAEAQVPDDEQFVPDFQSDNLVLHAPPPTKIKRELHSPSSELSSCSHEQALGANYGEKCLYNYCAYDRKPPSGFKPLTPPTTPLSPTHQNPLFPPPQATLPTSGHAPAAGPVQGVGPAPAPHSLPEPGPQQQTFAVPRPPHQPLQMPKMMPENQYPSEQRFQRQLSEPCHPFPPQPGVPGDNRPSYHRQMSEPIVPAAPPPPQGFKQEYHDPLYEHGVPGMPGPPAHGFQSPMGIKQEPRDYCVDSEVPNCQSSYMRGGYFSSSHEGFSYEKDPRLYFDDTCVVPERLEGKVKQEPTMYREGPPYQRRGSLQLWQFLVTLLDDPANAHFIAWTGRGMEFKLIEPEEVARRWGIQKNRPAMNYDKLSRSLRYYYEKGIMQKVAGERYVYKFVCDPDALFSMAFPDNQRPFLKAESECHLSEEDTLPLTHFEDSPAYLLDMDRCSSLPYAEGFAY
Sequence of ETV1 (P50549 whole entry): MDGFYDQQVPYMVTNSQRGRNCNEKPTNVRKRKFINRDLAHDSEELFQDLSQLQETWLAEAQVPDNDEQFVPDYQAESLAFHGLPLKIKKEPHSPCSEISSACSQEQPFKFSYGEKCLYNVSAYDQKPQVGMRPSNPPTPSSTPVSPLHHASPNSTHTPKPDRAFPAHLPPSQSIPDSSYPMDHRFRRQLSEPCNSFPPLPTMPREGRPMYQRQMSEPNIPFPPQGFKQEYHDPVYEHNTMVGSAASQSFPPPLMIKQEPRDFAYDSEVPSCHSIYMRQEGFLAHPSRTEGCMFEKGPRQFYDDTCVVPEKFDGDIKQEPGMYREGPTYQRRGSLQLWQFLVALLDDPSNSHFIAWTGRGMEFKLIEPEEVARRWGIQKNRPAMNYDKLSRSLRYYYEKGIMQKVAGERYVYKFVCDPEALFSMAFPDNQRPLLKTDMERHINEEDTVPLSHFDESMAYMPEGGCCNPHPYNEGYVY
Sequence of ELF4 (Q99607 whole entry): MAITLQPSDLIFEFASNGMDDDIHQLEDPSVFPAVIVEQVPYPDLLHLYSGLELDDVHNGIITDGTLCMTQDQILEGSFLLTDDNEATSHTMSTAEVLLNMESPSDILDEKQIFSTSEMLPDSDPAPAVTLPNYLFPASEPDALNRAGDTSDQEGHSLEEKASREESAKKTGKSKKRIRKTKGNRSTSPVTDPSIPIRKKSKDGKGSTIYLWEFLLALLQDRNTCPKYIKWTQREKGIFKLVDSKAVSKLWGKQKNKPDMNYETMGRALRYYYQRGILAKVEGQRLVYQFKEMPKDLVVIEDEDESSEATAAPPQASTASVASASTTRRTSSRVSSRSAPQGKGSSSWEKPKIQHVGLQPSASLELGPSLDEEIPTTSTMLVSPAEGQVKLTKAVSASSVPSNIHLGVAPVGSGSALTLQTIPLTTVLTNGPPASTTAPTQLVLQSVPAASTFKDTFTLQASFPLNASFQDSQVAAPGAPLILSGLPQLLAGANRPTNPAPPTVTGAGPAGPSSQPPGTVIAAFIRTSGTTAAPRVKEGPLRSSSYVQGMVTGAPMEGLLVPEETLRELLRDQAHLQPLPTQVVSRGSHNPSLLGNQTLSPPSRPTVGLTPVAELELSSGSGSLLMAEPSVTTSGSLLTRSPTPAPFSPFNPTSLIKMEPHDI
Sequence of ETV6 (P41212 whole entry): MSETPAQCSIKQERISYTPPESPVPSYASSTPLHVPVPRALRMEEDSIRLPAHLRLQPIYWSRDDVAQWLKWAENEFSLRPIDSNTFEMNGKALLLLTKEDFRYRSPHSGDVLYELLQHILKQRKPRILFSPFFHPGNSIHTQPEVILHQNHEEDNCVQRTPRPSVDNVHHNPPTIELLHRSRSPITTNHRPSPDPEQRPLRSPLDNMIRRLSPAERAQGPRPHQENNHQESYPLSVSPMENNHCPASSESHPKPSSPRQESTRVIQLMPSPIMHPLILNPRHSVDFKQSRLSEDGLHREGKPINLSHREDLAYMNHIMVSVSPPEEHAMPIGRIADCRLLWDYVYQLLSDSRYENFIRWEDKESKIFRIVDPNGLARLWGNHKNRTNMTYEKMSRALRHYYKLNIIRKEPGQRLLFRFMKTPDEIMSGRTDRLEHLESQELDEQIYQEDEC

GGAAAC
binding signal (FEV): 1.67 fold enrichment (6-mer frequency, TF over GST control)
binding signal (ETV5): 1.43 fold enrichment (6-mer frequency, TF over GST control)
binding signal (SPIC): 1.26 fold enrichment (6-mer frequency, TF over GST control)
binding signal (ELF4): 1.2 fold enrichment (6-mer frequency, TF over GST control)
binding signal (ELK4): 1.01 fold enrichment (6-mer frequency, TF over GST control)
binding signal (ETV2): 1.35 fold enrichment (6-mer frequency, TF over GST control)
binding signal (ELF3): 1.42 fold enrichment (6-mer frequency, TF over GST control)
binding signal (ETV1): 1.35 fold enrichment (6-mer frequency, TF over GST control)
binding signal (ERF): 1.19 fold enrichment (6-mer frequency, TF over GST control)
binding signal (ETV3L): 1.32 fold enrichment (6-mer frequency, TF over GST control)
binding signal (ETS2): 1.3 fold enrichment (6-mer frequency, TF over GST control)
binding signal (SPDEF): 1.29 fold enrichment (6-mer frequency, TF over GST control)
binding signal (ETV7): 1.34 fold enrichment (6-mer frequency, TF over GST control)
binding signal (ELF5): 1.7 fold enrichment (6-mer frequency, TF over GST control)
binding signal (ETV3): 1.42 fold enrichment (6-mer frequency, TF over GST control)
binding signal (ETV6): 1.66 fold enrichment (6-mer frequency, TF over GST control)

CAATCA
binding signal (FEV): 1.11 fold enrichment (6-mer frequency, TF over GST control)
binding signal (ETV5): 1.15 fold enrichment (6-mer frequency, TF over GST control)
binding signal (SPIC): 1.19 fold enrichment (6-mer frequency, TF over GST control)
binding signal (ELF4): 1.16 fold enrichment (6-mer frequency, TF over GST control)
binding signal (ELK4): 1.04 fold enrichment (6-mer frequency, TF over GST control)
binding signal (ETV2): 1.15 fold enrichment (6-mer frequency, TF over GST control)
binding signal (ELF3): 1.12 fold enrichment (6-mer frequency, TF over GST control)
binding signal (ETV1): 1.13 fold enrichment (6-mer frequency, TF over GST control)
binding signal (ERF): 1.19 fold enrichment (6-mer frequency, TF over GST control)
binding signal (ETV3L): 1.2 fold enrichment (6-mer frequency, TF over GST control)
binding signal (ETS2): 1.13 fold enrichment (6-mer frequency, TF over GST control)
binding signal (SPDEF): 1.07 fold enrichment (6-mer frequency, TF over GST control)
binding signal (ETV7): 1.04 fold enrichment (6-mer frequency, TF over GST control)
binding signal (ELF5): 1.1 fold enrichment (6-mer frequency, TF over GST control)
binding signal (ETV3): 1.1 fold enrichment (6-mer frequency, TF over GST control)
binding signal (ETV6): 1.16 fold enrichment (6-mer frequency, TF over GST control)

Source: publication PMC7862700, “An all-to-all approach to the identification of sequence-specific readers for epigenetic DNA modifications on cytosine”
